# Laboratory results from PubChem BioAssay (Tox21).
# “And” between values parts separate entries of the source, which are not always exact repeats. Identical values can stand only once. Results filed as inconclusive are left out. A call without a number means that no potency is given here. Some compounds were tested as several samples or in several runs, with calls that do not always agree. The source made the active and inactive calls. Calls follow the shape of the dose curve; as a rule, active = well fitted curve in the direction sought with a large enough effect in the repeat runs; inconclusive = weak or mixed curves; inactive = no such curve, though single readings can be large; an effect the other way counts as inactive or inconclusive.
# Legend:
# [1] = A CellTox Green Cytotoxicity Assay to monitor cytotoxicity in HEK293 cells - 40 hour (AID 1224871); also: nearly all actives have a fitted effect of over 45% in size; also: potency is read from the fitted curve at half-maximal effect
# How it was run: (§1)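 Tox21 screen in HEK293: membrane-impermeant cyanine dye fluoresces on binding dead-cell DNA; compound pinned 5 h post-seeding, plates held at 37 C, signal read repeatedly through 40 h.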
# [2] = qHTS RealTime-Glo MT Cell Viability Assay in HEK293 cells - 16 hour (AID 1224872); also: nearly all actives have a fitted effect of over 50% in size; also: potency is read from the fitted curve at half-maximal effect
# How it was run: (§2)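 Cells + reagent dispensed (600 cells/well, HEK293) → 5 h at 37 C/5% CO2 → 23 nL compound in DMSO pinned → 40 h at 37 C → luminescence read at 0, 8, 16, 24, 32, 40 h.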
# [3] = qHTS RealTime-Glo MT Cell Viability Assay in HepG2 cells - 8 hour (AID 1224873); also: nearly all actives have a fitted effect of over 55% in size; also: potency is read from the fitted curve at half-maximal effect
# How it was run: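 HepG2 cells mixed with RealTime-Glo MT reagents (NanoLuc plus cell-permeant prosubstrate) were seeded at 600 cells/well, incubated 5 h at 37 C/5% CO2, then pinned with compounds in DMSO; nonlytic luminescence tracked viability during 40 h treatment.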
# [4] = qHTS RealTime-Glo MT Cell Viability Assay in HEK293 cells - 40 hour (AID 1224874); settings: RealTime-Glo luminescence; max response: stronger effect = lower value; also: nearly all actives have a fitted effect of over 50% in size; also: potency is read from the fitted curve at half-maximal effect
# How it was run: (§3)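 HEK293 + NanoLuc + prosubstrate, 600 cells/well; 5 h, 37 C/5% CO2; compound 23 nL in DMSO by pintool; 37 C; luminescence read at 0, 8, 16, 24, 32 and 40 h time points.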
# [5] = A CellTox Green Cytotoxicity Assay to monitor cytotoxicity in HepG2 cells - 16 hour (AID 1224876); also: nearly all actives have a fitted effect of over 45% in size; also: potency is read from the fitted curve at half-maximal effect
# How it was run: (§4)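 Measurements at 0, 8, 16, 24, 32 and 40 h of treatment captured CellTox Green fluorescence in HepG2 cells that had been co-plated with reagent and preincubated 5 h at 37 C/5% CO2.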
# [6] = qHTS RealTime-Glo MT Cell Viability Assay in HepG2 cells - 32 hour (AID 1224877); also: nearly all actives have a fitted effect of over 55% in size
# How it was run: (§5)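 Real-time, nonlytic viability: 600 HepG2 cells/well mixed with NanoLuc enzyme plus prosubstrate; 5 h settle, compound (DMSO) added by pintool; luminescence monitored over 40 h at 37 C.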
# [7] = A CellTox Green Cytotoxicity Assay to monitor cytotoxicity in HepG2 cells - 24 hour (AID 1224878); also: nearly all actives have a fitted effect of over 45% in size; also: potency is read from the fitted curve at half-maximal effect
# How it was run: as §4
# [8] = A CellTox Green Cytotoxicity Assay to monitor cytotoxicity in HepG2 cells - 40 hour (AID 1224879); also: nearly all actives have a fitted effect of over 40% in size; also: potency is read from the fitted curve at half-maximal effect
# How it was run: as §4
# [9] = qHTS RealTime-Glo MT Cell Viability Assay in HEK293 cells - 0 hour (AID 1224880); also: top concentration of the series differs between compounds; nearly all actives have a fitted effect of over 45% in size
# How it was run: as §3
# [10] = A CellTox Green Cytotoxicity Assay to monitor cytotoxicity in HEK293 cells - 32 hour (AID 1224881); also: nearly all actives have a fitted effect of over 40% in size; also: potency is read from the fitted curve at half-maximal effect
# How it was run: as §1
# [11] = A CellTox Green Cytotoxicity Assay to monitor cytotoxicity in HepG2 cells - 0 hour (AID 1224882); also: nearly all actives have a fitted effect of over 35% in size; also: potency is read from the fitted curve at half-maximal effect
# How it was run: as §4
# [12] = A CellTox Green Cytotoxicity Assay to monitor cytotoxicity in HepG2 cells - 32 hour (AID 1224883); also: nearly all actives have a fitted effect of over 50% in size; also: potency is read from the fitted curve at half-maximal effect
# How it was run: as §4
# [13] = A CellTox Green Cytotoxicity Assay to monitor cytotoxicity in HEK293 cells - 8 hour (AID 1224884); also: nearly all actives have a fitted effect of over 35% in size; also: potency is read from the fitted curve at half-maximal effect
# How it was run: as §1
# [14] = qHTS RealTime-Glo MT Cell Viability Assay in HepG2 cells - 16 hour (AID 1224885); also: nearly all actives have a fitted effect of over 50% in size; also: potency is read from the fitted curve at half-maximal effect
# How it was run: as §5
# [15] = qHTS RealTime-Glo MT Cell Viability Assay in HEK293 cells - 24 hour (AID 1224886); also: nearly all actives have a fitted effect of over 50% in size; also: potency is read from the fitted curve at half-maximal effect
# How it was run: as §2
# [16] = qHTS RealTime-Glo MT Cell Viability Assay in HEK293 cells - 8 hour (AID 1224887); also: nearly all actives have a fitted effect of over 50% in size; also: potency is read from the fitted curve at half-maximal effect
# How it was run: as §3
# [17] = qHTS RealTime-Glo MT Cell Viability Assay in HepG2 cells - 0 hour (AID 1224889); also: nearly all actives have a fitted effect of over 50% in size; also: potency is read from the fitted curve at half-maximal effect
# How it was run: as §5
# [18] = A CellTox Green Cytotoxicity Assay to monitor cytotoxicity in HepG2 cells - 8 hour (AID 1224890); also: nearly all actives have a fitted effect of over 45% in size; also: potency is read from the fitted curve at half-maximal effect
# How it was run: as §4
# [19] = A CellTox Green Cytotoxicity Assay to monitor cytotoxicity in HEK293 cells - 16 hour (AID 1224888); also: nearly all actives have a fitted effect of over 35% in size
# How it was run: as §1
# [20] = A CellTox Green Cytotoxicity Assay to monitor cytotoxicity in HEK293 cells - 24 hour (AID 1224875)
# How it was run: as §1
structure (smiles),measurement,setting,value
COc1cc([C@H]2Oc3cc([C@H]4Oc5cc(O)cc(O)c5C(=O)[C@@H]4O)ccc3O[C@@H]2CO)ccc1O,Potency,[1],inactive and 16.9 µM (active)
same,Potency,[2],inactive
same,Potency,[3],inactive
same,max response,[4],-16.5% (inactive)
same,Potency,[5],inactive and 21.3 µM (active)
same,Potency,[6],inactive
same,Potency,[7],inactive and 21.3 µM (active)
same,Potency,[8],inactive and 21.3 µM (active)
same,Potency,[9],inactive
same,Potency,[10],inactive and 15.1 µM (active)
same,Potency,[11],inactive and 21.3 µM (active)
same,Potency,[12],inactive and 21.3 µM (active)
same,Potency,[13],inactive and 16.9 µM (active)
same,Potency,[14],inactive
same,Potency,[15],inactive
same,Potency,[16],inactive
same,Potency,[17],inactive
same,Potency,[18],inactive and 23.9 µM (active)
CC(=O)Oc1ccc(C(c2ccc(OC(C)=O)cc2)c2ccccn2)cc1,Potency,[1],inactive
same,Potency,[2],inactive
same,Potency,[3],inactive
same,max response,[4],-20.4% (inactive)
same,Potency,[5],inactive
same,Potency,[6],inactive
same,Potency,[7],inactive
same,Potency,[8],inactive
same,Potency,[11],inactive
same,Potency,[12],inactive
same,Potency,[13],inactive
same,Potency,[14],inactive
same,Potency,[15],inactive
same,Potency,[16],inactive
same,Potency,[19],inactive
same,Potency,[17],inactive
same,Potency,[18],inactive
c1ccc2c(c1)ccc1cc3c(ccc4ccccc43)cc12,Potency,[1],inactive
same,Potency,[2],inactive
same,Potency,[3],inactive
same,max response,[4],16% (inactive) and 7.61% (inactive)
same,Potency,[5],inactive
same,Potency,[6],inactive
same,Potency,[7],inactive
same,Potency,[8],4.32 µM (active) and 1.22 µM (active)
same,Potency,[9],inactive
same,Potency,[10],inactive
same,Potency,[11],inactive
same,Potency,[12],inactive
same,Potency,[13],inactive
same,Potency,[14],inactive
same,Potency,[15],inactive
same,Potency,[16],inactive
same,Potency,[19],inactive
same,Potency,[17],inactive
same,Potency,[18],inactive
Cc1ccc2c(c1)C(=O)OC2=O,Potency,[1],inactive
same,Potency,[2],inactive
same,Potency,[3],inactive
same,max response,[4],5.67% (inactive) and 0.571% (inactive)
same,Potency,[5],inactive
same,Potency,[6],inactive
same,Potency,[7],inactive
same,Potency,[8],inactive
same,Potency,[9],inactive
same,Potency,[10],inactive
same,Potency,[11],inactive
same,Potency,[12],inactive
same,Potency,[13],inactive
same,Potency,[14],inactive
same,Potency,[15],inactive
same,Potency,[16],inactive
same,Potency,[19],inactive
same,Potency,[17],inactive
same,Potency,[18],inactive
Nc1ccc(N)c(Cl)c1,Potency,[1],inactive and 38.9 µM (active)
same,Potency,[2],48.9 µM (active)
same,Potency,[3],inactive and 49 µM (active)
same,max response,[4],-27.4% (inactive) and -12.8% (inactive)
same,Potency,[5],inactive and 27.5 µM (active)
same,Potency,[6],inactive
same,Potency,[7],inactive and 43.6 µM (active)
same,Potency,[8],inactive and 43.6 µM (active)
same,Potency,[9],inactive
same,Potency,[11],inactive and 38.9 µM (active)
same,Potency,[12],inactive and 43.6 µM (active)
same,Potency,[13],inactive and 27.5 µM (active)
same,Potency,[14],inactive and 43.6 µM (active)
same,Potency,[15],inactive
same,Potency,[16],21.8 µM (active) and 43.6 µM (active)
same,Potency,[17],inactive
same,Potency,[18],inactive and 38.9 µM (active)
COc1ccc(C(=O)c2ccccc2O)c(O)c1,Potency,[1],34.6 µM (active)
same,Potency,[2],inactive
same,Potency,[3],inactive
same,max response,[4],-10.4% (inactive)
same,Potency,[5],inactive
same,Potency,[6],inactive
same,Potency,[7],inactive
same,Potency,[8],inactive
same,Potency,[9],inactive
same,Potency,[11],inactive
same,Potency,[12],inactive
same,Potency,[13],inactive
same,Potency,[14],inactive
same,Potency,[15],inactive
same,Potency,[16],inactive
same,Potency,[19],inactive
same,Potency,[17],inactive
same,Potency,[18],inactive
CC(C)=CCO,Potency,[1],inactive
same,Potency,[2],inactive
same,Potency,[3],inactive
same,max response,[4],4.01% (inactive) and 0.683% (inactive)
same,Potency,[5],inactive
same,Potency,[6],inactive
same,Potency,[7],inactive
same,Potency,[8],inactive
same,Potency,[9],inactive
same,Potency,[10],inactive
same,Potency,[11],inactive
same,Potency,[12],inactive
same,Potency,[13],inactive
same,Potency,[14],inactive
same,Potency,[15],inactive
same,Potency,[16],inactive
same,Potency,[19],inactive
same,Potency,[17],inactive
same,Potency,[18],inactive
C=C1C[C@H]2[C@@H]3C=C(C)C4=CC(=O)CC[C@]4(C)[C@H]3CC[C@]2(C)[C@@]1(OC(C)=O)C(C)=O,Potency,[1],inactive
same,Potency,[3],inactive
same,Potency,[20],inactive
same,Potency,[5],inactive
same,Potency,[6],inactive
same,Potency,[7],inactive
same,Potency,[8],inactive
same,Potency,[11],inactive
same,Potency,[12],inactive
same,Potency,[13],inactive
same,Potency,[14],inactive
same,Potency,[16],inactive
same,Potency,[19],inactive
same,Potency,[17],1.41 µM (active) and 6.01 µM (active)
same,Potency,[18],inactive
O=C1CCc2ccccc2O1,Potency,[1],inactive
same,Potency,[2],inactive
same,Potency,[3],inactive
same,max response,[4],3.8% (inactive) and -0.872% (inactive)
same,Potency,[5],inactive
same,Potency,[6],inactive
same,Potency,[7],inactive
same,Potency,[8],inactive
same,Potency,[9],inactive
same,Potency,[10],inactive and 21.9 µM (active)
same,Potency,[11],inactive
same,Potency,[12],inactive
same,Potency,[13],inactive
same,Potency,[14],inactive
same,Potency,[15],inactive
same,Potency,[16],inactive
same,Potency,[19],inactive
same,Potency,[17],inactive
same,Potency,[18],inactive
CCC(Cc1c(I)cc(I)c(N)c1I)C(=O)O (stereo not given),Potency,[1],inactive
same,Potency,[2],inactive
same,Potency,[3],inactive
same,max response,[4],3.1% (inactive) and 8.35% (inactive)
same,Potency,[5],inactive
same,Potency,[6],inactive
same,Potency,[7],inactive
same,Potency,[8],inactive
same,Potency,[9],inactive
same,Potency,[11],inactive
same,Potency,[12],inactive
same,Potency,[13],inactive
same,Potency,[14],inactive
same,Potency,[15],inactive
same,Potency,[16],inactive
same,Potency,[19],inactive
same,Potency,[17],inactive
same,Potency,[18],inactive
C[C@]12CC[C@@H]3c4ccc(O)cc4CC[C@H]3[C@@H]1CC[C@@H]2O,Potency,[1],inactive
same,Potency,[3],inactive
same,Potency,[4],17.3 µM (active) and 21.9 µM (active)
same,Potency,[5],inactive
same,Potency,[6],inactive
same,Potency,[7],inactive
same,Potency,[8],34.6 µM (active)
same,Potency,[9],inactive
same,Potency,[10],inactive
same,Potency,[11],inactive
same,Potency,[12],43.6 µM (active) and inactive
same,Potency,[13],inactive
same,Potency,[14],inactive
same,Potency,[15],19.5 µM (active)
same,Potency,[16],inactive
same,Potency,[19],inactive
same,Potency,[17],inactive
same,Potency,[18],inactive
NCCS(=O)(=O)O,Potency,[1],inactive
same,Potency,[2],inactive
same,Potency,[3],inactive
same,max response,[4],13.2% (inactive) and 2.94% (inactive)
same,Potency,[5],inactive
same,Potency,[6],inactive
same,Potency,[7],inactive
same,Potency,[8],inactive
same,Potency,[9],inactive
same,Potency,[11],inactive
same,Potency,[12],inactive
same,Potency,[13],inactive
same,Potency,[14],inactive
same,Potency,[15],inactive
same,Potency,[16],inactive
same,Potency,[19],inactive
same,Potency,[17],inactive
same,Potency,[18],inactive
